PubChem BioAssay (NCI)
The panel holds about 83,000 compounds, 20% with a hit somewhere; the sample as a whole holds those more often.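 Results are percent growth after 48 hours of single-concentration exposure. 100 means growth as in untreated cells, lower positive values show inhibition; negative values down to -100 show cell death.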 A number with no mark means an inactive call. The source made the active and inactive calls. Rule for the calls: active = growth percent below 10; inactive = the rest.

Experiments:
Assay in all cases: NCI-60 one-dose screen, 48 h (100 = growth as untreated, 0 = no growth, -100 = all killed)
Settings in all cases: 10 µM
[1] = tested on: RPMI-8226 leukemia
[2] = tested on: OVCAR-8 ovarian
[3] = tested on: OVCAR-5 ovarian
[4] = tested on: OVCAR-4 ovarian
[5] = tested on: SK-OV-3 ovarian
[6] = tested on: IGROV1 ovarian
[7] = tested on: OVCAR-3 ovarian
[8] = tested on: HS 578T breast
[9] = tested on: NCI/ADR-RES ovarian
[10] = tested on: T-47D breast
[11] = tested on: BT-549 breast
[12] = tested on: MDA-MB-435 melanoma
[13] = tested on: SW-620 colon
[14] = tested on: MCF7 breast
[15] = tested on: HCT-116 colon
[16] = tested on: HCC-2998 colon
[17] = tested on: KM12 colon

Structure (SMILES)	growth [1]	growth [2]	growth [3] [%]	growth [4]	growth [5]	growth [6]	growth [7]	growth [8]	growth [9]	growth [10]	growth [11]	growth [12]	growth [13]	growth [14]	growth [15]	growth [16]	growth [17]
Nc1nc(Nc2ccccc2)n[nH]1	97%	98.1%	103	103%	104%	97.7%	119%	119%	96.6%	91.7%	88.8%	99.2%	107%	95.8%	97.7%	98.1%	107%
COc1cc2cc3c(nc2cc1OC)CCN3Cc1ccc(NC(=O)Nc2cc(C(F)(F)F)cc(C(F)(F)F)c2)cc1	54.2%	61.7%	92.6	80.5%	95.2%	84.3%	51.6%	77.4%	60.5%	71.5%	106%	76.4%	88.3%	49.3%	66.7%	83.4%	68.6%
COc1ccc(-c2nc3ncccn3c2-c2nnc(-c3ccsc3C)o2)cc1	86.9%	25.2%	102	25.7%	54.4%	94.7%	55.4%	56.4%	61.1%	92.1%	63.6%	94.6%	94.6%	77.1%	88.9%	102%	98.6%
CN(C)CC(O)c1ccc2cc(Br)c3ccccc3c2c1 (stereo unspecified)	56.1%	79.7%	68.4	84.9%	95.4%	22.5%	81%	74.9%	59.7%	69.4%	75.8%	42.4%	63.7%	35.1%	41.2%	25.8%	48.6%
Clc1ccc(Nc2ccnc(NCCCNc3ccnc4cc(Cl)ccc34)n2)cc1	-62.1% (active)	-49% (active)	18.3	6.79% (active)	-32% (active)	-6.05% (active)	-19% (active)	-56.7% (active)	4.05% (active)	-63.7% (active)	0.946% (active)	-87.3% (active)	-60.9% (active)	-89.8% (active)	-78.3% (active)	-88.9% (active)	-16.2% (active)
O=C(Nc1cccc(Cl)c1)Nc1nccs1	91.1%	97.9%	109	90.6%	100%	97.5%	114%	115%	91%	73%	90.1%	62%	103%	57.8%	94%	89.7%	81.2%
CC(=O)n1c(-c2ccc(Cl)c(Cl)c2)cn(-c2ccc(Cl)cc2)c1=O	-10.9% (active)	20.8%	42.4	5.33% (active)	19.1%	4.07% (active)	3.73% (active)	-15.5% (active)	11.8%	-47.1% (active)	0.373% (active)	32%	38.7%	21.9%	17.8%	21.6%	49.8%
CC(=O)N(C)c1ccc(Nc2ccc(Nc3ccc(N(C)C(C)=O)cc3)c3c2C(=O)c2ccccc2C3=O)cc1	53.5%	71.2%	97.1	63.7%	78.2%	32.6%	78.7%	58.3%	86%	54.7%	84.4%	101%	84.1%	52%	73.5%	89.6%	71.1%
CC(=O)c1nc2ccccc2n1CCN1CCN(C)CC1	3.09% (active)	34.8%	53.7	64.6%	27.4%	39.3%	4.3% (active)	48.3%	97%	33.4%	48.1%	-80.2% (active)	29.6%	17.8%	11%	37.9%	14.1%
COc1ccc(-c2nc3sc(C4CC4)nn3c2/C=C2/C(=O)Nc3ccc(OC)cc32)cc1	58%	76.7%	89.5	44.6%	50.9%	81.5%	79.7%	25.3%	77.2%	68.7%	40.1%	61.6%	77.7%	30.1%	66.3%	104%	77.8%
O=C(Nc1nc2ccc(F)cc2s1)c1cc(-c2ccc(F)cc2)n2nc(-c3ccccc3)cc2n1	97.7%	38.6%	107	17.9%	86.4%	122%	82.8%	73.3%	53%	75.2%	88%	62.7%	62.4%	80.6%	79.1%	99.8%	65.9%
CN(C)CCS(=O)(=O)CCN(C)C	108%	99.5%	105	120%	98.8%	119%	110%	98.9%	105%	111%	101%	116%	94.5%	107%	96.9%	102%	99.6%
N#Cc1ncc(Br)c(NC2CCCCCC2)n1	93.4%	89.8%	99.9	91.3%	99.1%	104%	119%	107%	106%	90.8%	98.4%	103%	113%	92.1%	104%	111%	113%
CC(=O)N1N=C(c2ccc(Cl)cc2)CC1c1sc(Cl)nc1Cl (stereo unspecified)	87.5%	78%	96.9	66.4%	83.2%	59.1%	75.6%	98.2%	80.7%	75.1%	89.9%	89.2%	102%	85.9%	75.9%	94.8%	93.5%
COc1ccc(-c2nc3sc(-c4ccccc4)c(-c4ccccc4)n3c2/C=C/C(=O)c2ccccn2)cc1	45.7%	67.9%	115	43.7%	103%	82.6%	81.3%	80.6%	85.9%	63.9%	85.5%	90.6%	91%	62%	67.2%	90.9%	83.6%
c1ccc(CSc2nnc3c4c5c(sc4nc(-c4cccnc4)n23)CCCCCC5)cc1	20.1%	20.3%	95.2	27.3%	71.2%	77%	36.4%	86.2%	100%	14%	41.1%	19.1%	55.3%	37.6%	29.3%	46.5%	34.4%
CC12O[C@H](C[C@@H](O)[C@H]1O)n1c3ccccc3c3c4c(c5c6ccccc6n2c5c31)C(=O)N(CCCN)C4=O	40.2%	33.9%	97.2	61%	41.8%	17.9%	37.8%	43.4%	101%	24%	72.9%	32.5%	20.4%	12.2%	13.4%	44.8%	38%
Cc1ccc(C)c(C(O)(c2cc(C)ccc2C)C2(O)CCCCC2)c1	89.7%	97.5%	97.9	93%	90.9%	104%	93.6%	94.1%	94.8%	72.5%	100%	105%	96.8%	97.6%	90.5%	108%	95.4%
